Measured values: the supplement of paper PMC11417369
± gives the standard deviation of the averaged measurements. Over roughly 25,000 sequences, “ln(normalized median fluorescence intensity)” has its median near 7.9; the highest 2% begin near 11. The entries come from a sample that favours the highest values as a whole.

Test system: PfAP2-I AP2 domain 3 (GST-tagged)
Assay: gcPBM binding intensity (ln(normalized median fluorescence intensity)); higher = stronger DNA binding
In short: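 Binding of GST-tagged P. falciparum DNA-binding domains, expressed in E. coli and used at about 25 μg on average, was carried out for 1 h in 1× PBS containing 1% milk, 0.2 mg/ml BSA, 0.5% salmon testes DNA and 0.03% Triton X-100. The target was an Agilent 4 × 180k array of primer-extended double-stranded 36-bp intergenic genomic probes plus negative controls, read with Alexa488 anti-GST antibody at 488 nm. Binding intensity is the highest Masliner-normalised natural-log median intensity across replicate spots of either probe orientation.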

Row | Sequence | gcPBM binding intensity (ln)
1 | GCTGAAAGGATAAAGGTGCATATTTTTTAAAAAATT [GTGCAC_site9487] | 10.4 ± 0.28
2 | GAGTGAAATATGCAAACACACACGAGAAAAATGTAT [CACACA_site3196] | 8.09 ± 0.85
3 | GAATAAATATTAAATGTGCACTTGAATAGATGTAAA | 10.1 ± 0.16
4 | GTGCATAAATCATACACACACACATATATAAATATA [CACACA_site7188] | 10.5 ± 0.65
5 | AAATATTACATTTGTTAAATAATATGTTATACATAA [XGTACX_negctrl_site484] | 7.32 ± 0.54
6 | TTAATATAACTTTTTGCACACTTAATTTTTTTTTTT [CACACA_site3364] | 9.32 ± 0.085
7 | TTATTTTATTTTTGTGCACACTGATAAATTGAAAAG [CACACA_site2949] | 10.8 ± 0.22
8 | AAAAAAAAAAAAAAAGTGCACTGAAAATATATTGAA [GTGCAC_site9395] | 11 ± 0.2
9 | TGTATAATATTTGGTGCACACAAATTAACAACTGTT [CACACA_site9245] | 11.1 ± 0.54
10 | TTAATATAGGGAAAAAAAAGAAAATCGAAAATGTGT [CACACA_negctrl_site834] | 8 ± 0.75
11 | TATAAGAGGATATATACACACAAAAATATGTACAGT [CACACA_site6885] | 7.92 ± 0.52
12 | CTATTTCAATTTAGTGCACACATTTTAATTTATAAG [CACACA_site2040] | 11.4 ± 0.49
13 | GGTTTGAATTTTTAAGTGCATATAACATAAATGAAA | 9.86 ± 0.23
14 | CAATATTATAGATATACACACATAATGTGTAAAAAC [CACACA_site6631] | 7.87 ± 0.79
15 | AAATTAAAATATAATACACACATAAAAAAAAAATCA [CACACA_site5918] | 7.68 ± 0.61
16 | ATACGTATATAATATACATGCATATATAGCACATAC [TGCATGCA_site376] | 9.11 ± 0.66
17 | TTTTCTTTTTCCAAAAGTACGTAATTTAAACATTTT [XGTACX_site2066] | 7.83 ± 0.43
18 | AATATATGTTTAATTTCACACACAAATATACATTTT [CACACA_site9385] | 7.69 ± 0.65
19 | CAAATATACATATGTAGTACATGTTGTAGATAATTT [XGTACX_site2790] | 8.01 ± 0.5
20 | TATTACATACATATCTGTACATATATTAATGCACAA [XGTACX_site3315] | 11.6 ± 1
21 | AAAAAAATAAGGTGCACACAAAAAAAAAAAAAAAAA [CACACA_site812] | 10.9 ± 0.71
22 | TGAACATATTAAAATTGTACATATGCACAATATGTA [XGTACX_site6801] | 8.53 ± 0.29
23 | ATACCTATTTGATGAGTGCATTATCCAATATATGTA | 11.3 ± 0.65

Row | Sequence | gcPBM binding intensity (ln)
24 | TATATATGTATAAGAGTGCATATGCATATATGTATA [GTGCAC_site9692] | 9.85 ± 0.014
25 | CATTAATTTAATAAATGTACATAAAATATATATTAT [XGTACX_site8085] | 7.89 ± 0.36
26 | TATTAAAAGTAAAAAACACACATGGATATATACATA [CACACA_site3959] | 7.67 ± 0.64
27 | TTTATCATGAACAGAAGTACATTTATATCAATGTCT [XGTACX_site6470] | 7.5 ± 0.47
28 | TAAATTAAAAAAAAAAACAAAAAAAAAGCAACAAAA [CACACA_negctrl_site1318] | 7.67 ± 0.57
29 | TATATTATTAATTAAGCACACATTATTTTTATAATA [CACACA_site3982] | 8.54 ± 0.3
30 | AAATTACCCATCCATACACACATATTTTTTTTAATT [CACACA_site2189] | 7.96 ± 0.64
31 | ACACATATGACAAATAGTACATAAATATATAAATAT [XGTACX_site7141] | 7.79 ± 0.28
32 | TTTGCGTAGAAATGTGTGCACTGATATTTATAATAA [GTGCAC_site9526] | 10.6 ± 0.035
33 | CATATAAGACAAAAGGTGCAATTTTAATGCTTTTAT [GTGCAC_site9432] | 9.99 ± 0.071
34 | TGCAAAAAATTCCACACACACACACGCATATAAATA [CACACA_site6696] | 7.95 ± 0.38
35 | AAATATAATTAATGATGTACACTTATAGATATTGAT [XGTACX_site8435] | 8.09 ± 0.24
36 | ATAGATATACATATCACACATATATATATATATATA [CACACA_site4985] | 9.19 ± 0.65
37 | ATGAGTGCACAAATATATATATATATATATATATAT [CACACA_negctrl_site404] | 11 ± 0.56
38 | TATATATATATATGTGCACACATAAAGATATTATTT [CACACA_site3734] | 10.18 ± 0.021
39 | AATATTATATATATGGGTACTAATTCCTTTAATTTC [XGTACX_site102] | 7.45 ± 0.53
40 | CTTAAACTTTTAAATACACACATACAGACATACACA [CACACA_site6401] | 8.055 ± 0.021
41 | ATGAAACAGTAACATTGTACTTTTACAAAAAAATAA [XGTACX_site806] | 7.7 ± 0.33
42 | AAAATCTAATATAATGCACACATAAAAAAAAAATCA [CACACA_site8871] | 11 ± 0.68
43 | TACCCTTGCATGTAGGTGCAATTTTTTTTTTTTTTT | 10.6 ± 0.35
44 | AAAAACTTATATGATACACACGATAAACAAAATAAA [CACACA_site1039] | 7.91 ± 0.42
45 | ATATTTTATGTAAAGGTGCAAAACAACATTAAAAAA | 10.9 ± 0.47
46 | AAATTTATATAATATTGTACATTAAAAATTATATAT [XGTACX_site8009] | 7.73 ± 0.3

Row | Sequence | gcPBM binding intensity (ln)
47 | TTTTTAATTTTGTGGGTGCTTTCGTGTTATTATATA | 9.415 ± 0.021
48 | AATATAATTATATGTGGTACAGAAATAATATAAAAT [XGTACX_site2366] | 8.22 ± 0.52
49 | AACATTTATATAAAAGAACACACATATAAAATATTA [CACACA_site9199] | 7.62 ± 0.61
50 | AAATATATATATAGTTGTACATATATCGTATATATT [XGTACX_site7867] | 7.57 ± 0.45
51 | TGTATATATTTGTGCACACCAAAGTTTGATTTTATT [CACACA_site1860] | 10.9 ± 0.099
52 | TATTAATTTCTTTTTTCTCATCACTTTCAAAATGAA [CACACA_negctrl_site1055] | 7.9 ± 0.47
53 | GTAGGCATTAAAAAATGTACAAAATATTATGAATTG [XGTACX_site1615] | 7.65 ± 0.55
54 | ATGTATATTTTTATGTGTACGTAATAAAACATAATA [XGTACX_site7777] | 8.33 ± 0.27
55 | AAAAAGAACAGAAACACACAAATAAAATAAAATTGT [CACACA_site6921] | 7.72 ± 0.61
56 | ACATAATATACTATTGTGCACATATATATATATATA [GTGCAC_site9761] | 10.88 ± 0.085
57 | AAATTATTATCGTTAATATGTATATATGTGCCAAGT [TGCATGCA_negctrl_site557] | 8.06 ± 0.44
58 | TTAACAAATAAATGCACACATATATATAAATAATAT [CACACA_site28] | 9.52 ± 0.35
59 | TATGTGTGCAAAAACTGTACACATTAAAGGTATATA [XGTACX_site7627] | 9.32 ± 0.28
60 | AGTAATAGTTTGTGCACACTCAAGTATATCATATAT [CACACA_site4034] | 10.9 ± 0.24
61 | TATTATTATTTTATGGTGCAAAAAAAAAAAAAAAAA | 10.9 ± 0.61
62 | AAATTTAATTTTATATCACACATTAAATTTTAATGG [CACACA_site4251] | 7.65 ± 0.58
63 | TATTTTACATCTTCTCACATTTTATCACTTTTTAAA [CACACA_negctrl_site330] | 8.08 ± 0.45
64 | AAAAAAAAGTTGTAAGTGCATGTATATAATAATATT | 8.42 ± 0.54
65 | TCTTTATATCATCTTTCTAAATATATATATATATAA [CACACA_negctrl_site77] | 7.84 ± 0.55
66 | GAACATTTGAAATATGCACACATGTATAAACCTACA [CACACA_site2654] | 8.7 ± 0.4
67 | TATATATGTTTATGTAGTACTATATATCCCTTTCTT [XGTACX_site7049] | 7.61 ± 0.53
68 | ATATATTACAAATGGAGTACTAAAAATATTCTATAT [XGTACX_site6669] | 8.02 ± 0.38
69 | AGCAAAACAAAAAAATTAAAATTAACATATAATCAT [GTGCAC_negctrl_site393] | 7.38 ± 0.62

Row | Sequence | gcPBM binding intensity (ln)
70 | AAAATATAATATAATGCACACATAAAAAAAAAAAAA [CACACA_site7989] | 11.1 ± 0.49
71 | TATATATATATATATGTGCACATTTATTGCCTTTGC | 9.76
72 | ACTTAGGAAATAAAACGTACATTAAATATATACATA [XGTACX_site2990] | 7.84 ± 0.35
73 | ATTTTCTTTTCCATAGTGCAATATAATTATCCATCA [GTGCAC_site9547] | 11.3 ± 0.39
74 | AAAAAATATTATATATGTACATAATATTTTTTTTTT [XGTACX_site5909] | 7.47 ± 0.39
75 | TATAAATTAAAATCAGTGCATATTTTGAAAAACCTC | 9.19 ± 0.41
76 | TAAATTATATTATGCACACTTAAAAATATATTTAAC [CACACA_site3512] | 10.4 ± 0.49
77 | ATATATATATATGCATGTACATATATTTGTTATATC [XGTACX_site3197] | 9.22 ± 0.27
78 | AGAGGAAAAATAAAAGGAAAAAAGAAAATAATATTG [CACACA_negctrl_site852] | 7.45 ± 0.73
79 | TTGGGTGCATATATTTGTACACATTATTTCTATTTT [XGTACX_site3688] | 11.2 ± 0.85
80 | TATGATTAATTACCACAATTGACAAAAAAAAAAAAA [CACACA_negctrl_site336] | 8.13 ± 0.87
81 | TATAAATTAAAATGTGTGCACTAAATTGAAATAGAA | 11.5 ± 0.53
82 | ACTTTTATTCGCTTACGTACATATATTATATATTAT [XGTACX_site4459] | 8.75 ± 0.55
83 | TAATATAAAGAAATATCAATAATTTGGGCAAATGCC [GTGCAC_negctrl_site621] | 7.53 ± 0.45
84 | ATATATATATATATATGTACTTATAAGGTATATTTA [XGTACX_site3327] | 9.35 ± 0.52
85 | AAAAATATAATATAATGTACACAAAAAAAAAAAAAT [XGTACX_site4914] | 8.18 ± 0.15
86 | AAAAAAAAAAAAAAAACACACATAAATAGCTCAAAT [CACACA_site3973] | 8.78 ± 0.49
87 | AAAACAAACAAAAAAAAAAAAAAAAATATCAATCTA [TGCATGCA_negctrl_site203] | 7.01 ± 0.52
88 | TTTGAAATAAATAATGCACACTCTACATATATACGT [CACACA_site2244] | 11.1 ± 0.61
89 | TATATAGAAAACAAGGCATGCAAATAACAAATTGTG [TGCATGCA_site473] | 8.32 ± 0.91
90 | GGTTACATTTTATTTTGTACATAAAAATTTTTATTT [XGTACX_site218] | 8.15 ± 0.53
91 | ATGAATACAAAATTATACAAAATTATCAAAAGTATG [CACACA_negctrl_site1453] | 7.5 ± 0.49
